From PubChem BioAssay
The source made the active and inactive calls.

Legend:
[1] = system: Plasmodium falciparum Sir2 (PF13_0152, Sir2A); test: pfSir2 binders on small-molecule microarrays, primary screen, biochemical, small-molecule microarray, 635 nm fluorescence (AID 1098); details: small-molecule microarray binding, fluorescence 635 nm; higher = more signal;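 also: score merges spot fluorescence intensity with its signal-to-noise ratio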
[2] = small-molecule microarray binders of probe aDKK1, primary screen, biochemical, biotinylated probe, 635/667 nm fluorescence (AID 1099); details: higher = more signal;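 also: score merges 667nm spot fluorescence with signal to noise across triplicate slides; reference of the scale not given here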
[3] = small-molecule microarray binders of probe aCHRDL2, primary screen, biochemical, biotinylated probe, 635/667 nm fluorescence (AID 1100); details: higher = more signal
[4] = splicing luciferase reporter signal modulators, primary screen, spliceosome inhibition project, cell-based, HEK293, splice +/- reporter (AID 1101); details: luminescence, 24 h, higher = more signal, called active from +8 up or from −8 down;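 also: HEK293 cells carrying a splicing-competent luciferase reporter gene; test concentration not given here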
[5] = target: Fibroblast growth factor 10 (Homo sapiens) (UniProt O15520); test: FGF10 binders on small-molecule microarrays, primary screen, biochemical, small-molecule microarray, 635 nm fluorescence (AID 1102); details: FGF10 binding, fluorescence 635 nm, higher = more signal
[6] = system: glycogen synthase kinase-3 (GSK3A per assay name; protocol says GSK3B); test: GSK3 binders on small-molecule microarrays, primary screen, biochemical, small-molecule microarray, 635 nm fluorescence, GSK3A (AID 1103); details: small-molecule microarray binding, fluorescence 635 nm; higher = more signal; also: the record names both GSK3A and GSK3B
[7] = target: Epidermal growth factor receptor (Homo sapiens) (UniProt P00533); test: EGFR binders on small-molecule microarrays, primary screen, biochemical, small-molecule microarray, 635 nm fluorescence (AID 1104); details: EGFR binding, higher = more signal;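 also: score merges 667 nm emission intensity with spot signal to noise over triplicate slides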
[8] = target: Follistatin-related protein 3 (Homo sapiens) (UniProt O95633); test: FSTL3 binders on small-molecule microarrays, primary screen, biochemical, small-molecule microarray, 635 nm fluorescence (AID 1105); details: FSTL3 binding, higher = more signal;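 also: score merges emission near 667 nm and signal to noise per printed spot across three slides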
[9] = target: Dickkopf-related protein 1 (Homo sapiens) (UniProt O94907); test: DKK1 binders on small-molecule microarrays, primary screen, biochemical, small-molecule microarray, 635 nm fluorescence scan (AID 1106); details: DKK1 binding, higher = more signal;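 also: score merges emission near 667 nm with signal to noise over three replicate slides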
[10] = system: Inhibin beta A chain (activin A); test: INHBA (activin A) binders on microarrays, primary screen, biochemical, small-molecule microarray, 635 nm fluorescence scan (AID 1107); details: small-molecule microarray binding, higher = more signal;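 also: mouse activin A protein probed at 4.33 µg/mL on printed slides; score merges bound-protein fluorescence near 667 nm with spot signal-to-noise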

Sequence of Dickkopf-related protein 1 (Homo sapiens) (O94907 whole entry, looked up): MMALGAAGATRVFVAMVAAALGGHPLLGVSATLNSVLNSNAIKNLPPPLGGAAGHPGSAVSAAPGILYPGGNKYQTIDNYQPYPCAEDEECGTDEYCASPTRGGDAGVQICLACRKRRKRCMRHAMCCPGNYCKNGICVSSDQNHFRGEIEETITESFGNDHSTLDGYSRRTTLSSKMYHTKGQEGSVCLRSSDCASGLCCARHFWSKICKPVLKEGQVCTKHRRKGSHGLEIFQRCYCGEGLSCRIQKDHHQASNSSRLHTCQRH
Sequence of Fibroblast growth factor 10 (Homo sapiens) (O15520 whole entry, looked up): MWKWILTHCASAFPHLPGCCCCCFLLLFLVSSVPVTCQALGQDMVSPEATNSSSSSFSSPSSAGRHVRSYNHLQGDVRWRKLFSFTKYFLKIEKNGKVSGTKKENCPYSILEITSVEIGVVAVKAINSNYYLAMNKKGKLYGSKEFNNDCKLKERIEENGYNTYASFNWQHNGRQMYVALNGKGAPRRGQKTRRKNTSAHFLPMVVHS
Sequence of Epidermal growth factor receptor (Homo sapiens) (P00533 whole entry, looked up): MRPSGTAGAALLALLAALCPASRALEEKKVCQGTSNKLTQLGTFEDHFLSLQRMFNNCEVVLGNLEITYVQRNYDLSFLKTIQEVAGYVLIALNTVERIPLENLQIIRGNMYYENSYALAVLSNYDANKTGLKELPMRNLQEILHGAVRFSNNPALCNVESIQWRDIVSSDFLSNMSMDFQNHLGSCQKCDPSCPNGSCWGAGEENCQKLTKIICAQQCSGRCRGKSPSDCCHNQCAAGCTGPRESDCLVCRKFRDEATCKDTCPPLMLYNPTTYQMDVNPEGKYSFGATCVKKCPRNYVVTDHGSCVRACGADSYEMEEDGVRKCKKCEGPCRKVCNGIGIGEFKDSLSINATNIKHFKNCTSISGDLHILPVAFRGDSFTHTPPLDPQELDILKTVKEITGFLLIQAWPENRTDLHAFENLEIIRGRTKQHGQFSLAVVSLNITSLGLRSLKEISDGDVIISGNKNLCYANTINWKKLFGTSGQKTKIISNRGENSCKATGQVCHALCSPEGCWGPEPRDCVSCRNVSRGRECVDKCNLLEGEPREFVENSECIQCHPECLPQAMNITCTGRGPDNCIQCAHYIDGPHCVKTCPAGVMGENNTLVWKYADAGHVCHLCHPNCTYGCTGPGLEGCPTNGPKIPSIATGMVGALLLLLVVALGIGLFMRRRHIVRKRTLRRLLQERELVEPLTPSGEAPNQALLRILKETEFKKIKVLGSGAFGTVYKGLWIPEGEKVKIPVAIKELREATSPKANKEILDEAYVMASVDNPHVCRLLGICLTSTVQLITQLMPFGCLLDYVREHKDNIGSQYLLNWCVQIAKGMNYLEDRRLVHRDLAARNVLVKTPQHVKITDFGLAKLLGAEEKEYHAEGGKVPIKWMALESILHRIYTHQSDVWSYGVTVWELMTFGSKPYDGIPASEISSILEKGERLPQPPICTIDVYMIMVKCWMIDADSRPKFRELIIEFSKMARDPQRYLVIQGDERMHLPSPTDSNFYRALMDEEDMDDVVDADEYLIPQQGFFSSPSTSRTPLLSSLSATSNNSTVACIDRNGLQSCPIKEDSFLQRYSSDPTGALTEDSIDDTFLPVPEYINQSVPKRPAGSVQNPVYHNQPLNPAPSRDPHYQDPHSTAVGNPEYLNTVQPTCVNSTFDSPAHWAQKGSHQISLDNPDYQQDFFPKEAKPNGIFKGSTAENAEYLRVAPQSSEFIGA
Sequence of Follistatin-related protein 3 (Homo sapiens) (O95633 whole entry, looked up): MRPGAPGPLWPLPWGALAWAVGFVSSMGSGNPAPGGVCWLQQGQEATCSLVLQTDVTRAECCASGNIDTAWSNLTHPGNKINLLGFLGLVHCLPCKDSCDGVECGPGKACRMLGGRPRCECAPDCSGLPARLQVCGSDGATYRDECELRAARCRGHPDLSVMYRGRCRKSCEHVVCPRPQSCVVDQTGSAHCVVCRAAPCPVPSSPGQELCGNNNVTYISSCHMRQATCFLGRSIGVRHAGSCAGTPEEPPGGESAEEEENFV

| SMILES | composite z-score [1] | composite z-score [2] | composite z-score [3] | z-score [4] | composite z-score [5] | composite z-score [6] | composite z-score [7] | composite z-score [8] | composite z-score [9] | composite z-score [10] |
| --- | --- | --- | --- | --- | --- | --- | --- | --- | --- | --- |
| O=C(NC1CC1)[C@@H]1c2ccccc2C(=O)N(Cc2ccccc2Cl)[C@H]1c1ccc(CO)cc1 | 0.814 | 0.893 | 1.02 | -0.544 (inactive) | 0.474 | 1.24 | 0.186 | 0.654 | 0.63 | 1.17 |
| COc1cc2c(cc1OC)CN(C(=O)[C@H]1[C@@H]3C(=O)O[C@@H](c4ccccc4)[C@@H](c4ccccc4)N3[C@@H](c3ccc(O)cc3)[C@]13C(=O)Nc1ccccc13)CC2 | 1.23 | -0.0009 | -0.123 | -0.0299 (inactive) | 0.708 | 0.691 | -0.0502 | -0.276 | -0.198 | -0.188 |
| CC(C)C(O)C1C=CC2C(=O)NC(=O)C2N1Nc1ccc(Cl)cc1Cl (stereo not given) | 0.686 | 1.2 | 1.37 | 1.54 (inactive) | -0.0826 | -0.234 | -0.0718 | -0.265 | -0.939 | 1.47 |
| O=C(N1CCCCC1)[C@]1(Cc2ccccc2)N=C(c2ccc(OCCCO)cc2)O[C@@H]1c1ccccc1 | 1.05 | 0.887 | 1.08 | -0.555 (inactive) | 0.956 | 0.669 | -0.394 | 0.512 | -0.474 | 0.99 |
| NCCCCCNC(=O)[C@@H]1C[C@@H]2C(=O)N[C@@H](Cc3ccccc3)C(=O)N2[C@@H]1c1ccc(O)cc1 | 1.14 | -0.0335 | 0.475 | 1.31 (inactive) | 1.11 | 1.17 | 0.632 | 1.37 | 0.484 | 0.609 |
| CCCCCCc1nc(-c2cc(C)c(OC)c(C)c2)cc2c1[Si](C(C)C)(C(C)C)OC2 | -0.218 | -0.12 | -0.0937 | -2.3 (inactive) | -0.0932 | 0.194 | -0.314 | -0.105 | -0.0304 | 0.641 |
| Cc1ccc(S[C@]2(C(=O)NCCCN(C)C)CC(=O)N(Cc3cc(C(F)(F)F)cc(C(F)(F)F)c3)[C@@H]2c2ccc(CO)cc2)cc1 | -1 | -0.214 | 0.495 | 0.269 (inactive) | -1.11 | -0.655 | -0.675 | 0.259 | -1.62 | 0.798 |
| C=CCOC(=O)[C@H]1[C@@H]2C(=O)O[C@@H](c3ccccc3)[C@@H](c3ccccc3)N2[C@@H](c2ccc(OCCOC(=O)[C@H]3C[C@H]4C(=O)N[C@@H](CCCCNC(C)=O)C(=O)N4[C@H]3c3cccc(OCCO)c3)cc2)[C@]12C(=O)Nc1ccccc12 | 1.42 | -0.194 | 0.285 | 0.29 (inactive) | 1.31 | 1.32 | 0.674 | 0.775 | 0.824 | 0.134 |
| C=CCN1C(=O)[C@]2(O[C@H](CCn3cc([C@H](O)c4ccccc4)nn3)[C@@H]([Si](C)(C)c3ccc(OC)cc3)[C@@H]2C)c2ccccc21 | 0.474 | -0.291 | 0.414 | 3.39 (inactive) | -0.364 | -0.781 | -1.25 | -0.581 | -0.651 | 0.162 |
| [N-]=[N+]=NCc1ccccc1C[C@]1(C(=O)N2CCCCC2)N=C(c2ccc(OCCCO)cc2)O[C@H]1c1ccccc1N=[N+]=[N-] | 0.711 | 1.1 | 1.19 | -1.01 (inactive) | 0.55 | 0.998 | 0.26 | 0.308 | -0.5 | 1.36 |
| CC(C)C[C@@H]1NC(=O)[C@@H]2C[C@H](C(=O)NCc3ccc(F)cc3)[C@H](c3cccc(OCCO)c3)N2C1=O | 1.52 | -0.23 | 0.0811 | -0.177 (inactive) | 1.2 | 0.615 | 0.284 | 0.946 | 0.322 | -0.19 |
| C=CCC(OC(C)=O)[C@@H]1[C@@H](N(Cc2ccc(-c3ccccc3)cc2)C(=O)Cc2ccc(OC)cc2)c2cc(OCCCO)ccc2N1C(=O)Cc1ccc2ccccc2c1 (stereo not given in full) | -0.324 | -0.0834 | 0.308 | 0.247 (inactive) | -0.437 | -0.299 | -0.163 | -0.0274 | -0.0237 | 1.06 |
| COCCOC(=O)N1C(=O)[C@@]2(c3cc(C#Cc4ccc(OC)cc4)ccc31)[C@H](c1ccc(OCCO)cc1)N1[C@H](c3ccccc3)[C@H](c3ccccc3)OC(=O)[C@H]1[C@@H]2C(=O)N1CCN(c2ncccn2)CC1 | -0.0214 | 0.775 | 0.257 | -0.449 (inactive) | 0.703 | 1.28 | 0.667 | 1.27 | 1.28 | -0.0857 |
| COCCOC(=O)N1C(=O)[C@@]2(c3cc(C#Cc4ccc(OC)cc4)ccc31)[C@H](c1ccccc1OCCO)N1[C@H](c3ccccc3)[C@H](c3ccccc3)OC(=O)[C@H]1[C@@H]2C(=O)NC[C@H](O)c1ccccc1 | 1.23 | 0.201 | 0.145 | -0.352 (inactive) | 1.14 | 0.748 | 0.544 | 1.43 | 0.696 | 0.53 |
| CCN(CC)c1ccc(N2CC=CC34O[C@@H]5C=CCCOC(=O)C5[C@H]3C(=O)N(CCCCCCO)[C@@H]4C2=O)cc1 (stereo not given in full) | 1.93 | -0.0776 | 0.414 | -1.98 (inactive) | -1.26 | -0.39 | -0.661 | -0.879 | -0.555 | 0.816 |
| COCCOC(=O)N1C(=O)[C@@]2(c3cc(C#CCC(C(=O)OC)C(=O)OC)ccc31)[C@H](C(=O)Nc1nc3ccccc3s1)[C@H]1C(=O)O[C@H](c3ccccc3)[C@H](c3ccccc3)N1[C@@H]2c1ccccc1OCCO | 1.52 | 0.467 | 0.76 | 0.952 (inactive) | 0.634 | 1.04 | 0.231 | 1.29 | -0.154 | 0.046 |
| CC(CO)N1C(=O)[C@@H]2C3C(=O)OCCC/C=C\[C@H]3OC23C=CCN(C(C)(C)C)C(=O)[C@@H]13 (stereo not given in full) | 0.205 | -0.349 | -0.522 | 0.742 (inactive) | 0.259 | -0.0474 | -0.325 | 0.0856 | 0.113 | 0.0635 |
| NC(=O)NCC#Cc1ccc2c(c1)[C@]1(C(=O)N2)[C@H](c2ccc(O)cc2)N2[C@H](c3ccccc3)[C@H](c3ccccc3)OC(=O)[C@H]2[C@@H]1C(=O)O | -0.0693 | -0.173 | 0.617 | 0.307 (inactive) | -0.114 | -0.928 | -0.683 | -0.966 | -1.22 | -0.203 |
| CN(C)CCCCCCNC(=O)[C@H]1C[C@H]2C(=O)N3CCC[C@H]3C(=O)N2[C@H]1c1ccc(O)cc1 | 1.42 | 0.11 | 0.0341 | -0.8 (inactive) | 1.28 | 1.35 | 1.6 | 1.44 | 1.25 | 1.08 |
| CN1C(=O)C2C=CC(C(O)c3ccco3)N(Nc3ccccc3)C2C1=O (stereo not given) | 0.307 | 0.44 | 0.338 | 0.883 (inactive) | 0.953 | 0.386 | 0.466 | 0.523 | 0.519 | 1.16 |
| COCCOC(=O)N1C(=O)[C@@]2(c3ccccc31)[C@H](c1ccc(O)cc1)N1[C@H](c3ccccc3)[C@H](c3ccccc3)OC(=O)[C@H]1[C@@H]2C(=O)Nc1nc2ccccc2s1 | 1.39 | -0.0358 | -0.167 | -1.3 (inactive) | 0.724 | 1.05 | 0.252 | 0.542 | 0.39 | 0.0446 |
| CCC(CC)C(O)C1C=CC2C(=O)NC(=O)C2N1Nc1ccc(Cl)cc1Cl (stereo not given) | 1.28 | 0.921 | 1 | 1.6 (inactive) | 0.626 | 0.451 | -0.304 | 0.934 | -0.267 | 0.764 |
| CN1C(=O)C2C=CC(C(O)c3ccc([N+](=O)[O-])cc3)N(N3CCCCC3)C2C1=O (stereo not given) | 1.41 | 0.193 | 0.956 | 0.943 (inactive) | 0.941 | 0.964 | 0.4 | 0.832 | -0.0607 | 1.23 |
| C=CCNC(=O)[C@@H]1[C@H]2C(=O)O[C@H](c3ccccc3)[C@H](c3ccccc3)N2[C@H](c2ccc(OCCO)cc2)[C@@]12C(=O)Nc1ccc(C#CCC(C(=O)OC)C(=O)OC)cc12 | 1.7 | 0.264 | 0.171 | -0.646 (inactive) | 1.23 | 1.27 | -0.122 | 0.753 | 0.335 | 0.614 |
| CCc1cccc(NC(=O)O[C@H]2[C@H](OC(=O)Nc3ccccc3-c3ccccc3)[C@@H](OC(=O)Nc3ccccc3-c3ccccc3)[C@@H](OC)O[C@@H]2CO)c1 | 1.29 | 0.481 | 0.648 | -2.55 (inactive) | 1.13 | 0.954 | 0.0707 | 1.38 | -0.0897 | 0.465 |
| O=C(NCCN1CCOCC1)[C@@H]1c2ccccc2C(=O)N(C2CCCCC2)[C@H]1c1ccc(CO)cc1 | 1.06 | 0.484 | 0.92 | 0.261 (inactive) | -0.534 | -0.362 | -1.03 | -0.942 | -0.809 | 0.891 |
| COc1cc(COC(C)=O)ccc1OC(C)=O | 0.0968 | 1.85 | 0.285 | -0.309 (inactive) | 0.301 | 0.578 | 1.04 | 0.505 | 1.17 | 0.47 |
| CN(C)C(=O)[C@]1(Cc2ccccc2N=[N+]=[N-])N=C(c2ccc(OCCCO)cc2)O[C@@H]1c1ccccc1N=[N+]=[N-] | 1.11 | 1.72 | 1.01 | -0.727 (inactive) | 0.885 | -0.0929 | 0.405 | 1.3 | 0.172 | 1.14 |
| COCCOC(=O)N1C(=O)[C@@]2(c3cc(C#CCNC(N)=O)ccc31)[C@H](C(=O)Nc1nc3ccccc3s1)[C@H]1C(=O)O[C@H](c3ccccc3)[C@H](c3ccccc3)N1[C@@H]2c1ccc(OCCO)cc1 | -0.112 | 0.92 | 0.795 | -0.239 (inactive) | 1.11 | 0.755 | 0.373 | 0.963 | 1.15 | 0.542 |
